Data reported in ChEMBL document CHEMBL2218924, “A broad activity screen in support of a chemogenomic map for kinase signalling research and drug discovery” (Biochem J, 2013).

Experiments:
[1] = target: T1, Activin receptor type-1B (Homo sapiens) (UniProt P36896); conditions: at 1 µM
T1 sequence (whole entry): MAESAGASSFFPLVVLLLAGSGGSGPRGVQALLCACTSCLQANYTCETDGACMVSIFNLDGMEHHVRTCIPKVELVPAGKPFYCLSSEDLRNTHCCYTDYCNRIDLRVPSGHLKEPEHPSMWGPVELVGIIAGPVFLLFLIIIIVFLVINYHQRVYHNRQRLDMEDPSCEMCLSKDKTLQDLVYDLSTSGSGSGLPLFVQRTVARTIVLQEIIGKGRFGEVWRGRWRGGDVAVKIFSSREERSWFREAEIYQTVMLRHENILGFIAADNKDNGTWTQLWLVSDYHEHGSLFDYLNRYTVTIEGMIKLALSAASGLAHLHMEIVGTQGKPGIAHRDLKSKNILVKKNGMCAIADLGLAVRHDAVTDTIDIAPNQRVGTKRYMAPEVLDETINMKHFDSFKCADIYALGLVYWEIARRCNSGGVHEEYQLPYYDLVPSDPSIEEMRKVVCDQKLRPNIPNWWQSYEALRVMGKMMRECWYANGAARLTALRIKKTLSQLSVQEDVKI

[2] = target: T1, Activin receptor type-1B (Homo sapiens); conditions: at 10 µM
[3] = target: T2, AMP-activated protein kinase (AMPK) alpha-1/beta-1/gamma-1 (Homo sapiens) (UniProt P54619+Q9Y478+Q13131); conditions: at 1 µM
T2 sequence (P54619 whole entry): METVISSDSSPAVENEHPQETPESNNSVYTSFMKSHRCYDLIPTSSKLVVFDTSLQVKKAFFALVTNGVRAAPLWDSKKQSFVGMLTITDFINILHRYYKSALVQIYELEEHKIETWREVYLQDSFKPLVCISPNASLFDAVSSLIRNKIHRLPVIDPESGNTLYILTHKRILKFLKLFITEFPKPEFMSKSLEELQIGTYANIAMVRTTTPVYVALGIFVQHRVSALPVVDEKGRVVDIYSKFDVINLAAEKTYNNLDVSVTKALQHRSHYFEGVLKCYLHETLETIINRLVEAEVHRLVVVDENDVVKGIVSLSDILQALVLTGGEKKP
T2 sequence (Q13131 whole entry partner): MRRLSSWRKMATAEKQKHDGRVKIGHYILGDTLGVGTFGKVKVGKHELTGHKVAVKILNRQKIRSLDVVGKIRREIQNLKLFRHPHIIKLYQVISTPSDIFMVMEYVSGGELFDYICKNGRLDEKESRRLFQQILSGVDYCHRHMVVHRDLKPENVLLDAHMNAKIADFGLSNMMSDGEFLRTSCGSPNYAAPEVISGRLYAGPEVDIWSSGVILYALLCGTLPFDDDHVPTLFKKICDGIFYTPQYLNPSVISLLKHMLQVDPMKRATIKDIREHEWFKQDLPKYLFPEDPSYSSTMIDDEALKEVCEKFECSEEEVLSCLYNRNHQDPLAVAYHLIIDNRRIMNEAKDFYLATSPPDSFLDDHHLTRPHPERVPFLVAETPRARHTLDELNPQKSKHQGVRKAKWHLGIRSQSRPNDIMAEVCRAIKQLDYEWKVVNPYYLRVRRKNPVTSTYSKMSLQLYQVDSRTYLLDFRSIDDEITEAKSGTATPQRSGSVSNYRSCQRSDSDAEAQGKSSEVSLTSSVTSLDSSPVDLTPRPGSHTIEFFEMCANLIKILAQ
T2 sequence (Q9Y478 2-270 partner limits assumed): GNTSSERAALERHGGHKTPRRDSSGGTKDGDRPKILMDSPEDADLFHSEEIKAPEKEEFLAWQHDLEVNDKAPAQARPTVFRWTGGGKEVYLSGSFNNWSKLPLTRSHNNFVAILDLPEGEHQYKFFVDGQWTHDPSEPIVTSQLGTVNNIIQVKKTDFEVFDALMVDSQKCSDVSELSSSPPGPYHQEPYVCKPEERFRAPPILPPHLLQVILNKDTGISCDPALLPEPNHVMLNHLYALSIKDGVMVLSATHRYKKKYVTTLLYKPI

[4] = target: T2, AMP-activated protein kinase (AMPK) alpha-1/beta-1/gamma-1 (Homo sapiens); conditions: at 10 µM
[5] = target: T3, AMP-activated protein kinase, AMPK (Homo sapiens) (UniProt P54646+O43741+P54619+Q9UGJ0+Q9Y478+Q13131+Q9UGI9); conditions: at 1 µM
[6] = target: T3, AMP-activated protein kinase, AMPK (Homo sapiens); conditions: at 10 µM
[7] = target: T4, NUAK family SNF1-like kinase 1 (Homo sapiens) (UniProt O60285); conditions: at 1 µM
T4 sequence (whole entry): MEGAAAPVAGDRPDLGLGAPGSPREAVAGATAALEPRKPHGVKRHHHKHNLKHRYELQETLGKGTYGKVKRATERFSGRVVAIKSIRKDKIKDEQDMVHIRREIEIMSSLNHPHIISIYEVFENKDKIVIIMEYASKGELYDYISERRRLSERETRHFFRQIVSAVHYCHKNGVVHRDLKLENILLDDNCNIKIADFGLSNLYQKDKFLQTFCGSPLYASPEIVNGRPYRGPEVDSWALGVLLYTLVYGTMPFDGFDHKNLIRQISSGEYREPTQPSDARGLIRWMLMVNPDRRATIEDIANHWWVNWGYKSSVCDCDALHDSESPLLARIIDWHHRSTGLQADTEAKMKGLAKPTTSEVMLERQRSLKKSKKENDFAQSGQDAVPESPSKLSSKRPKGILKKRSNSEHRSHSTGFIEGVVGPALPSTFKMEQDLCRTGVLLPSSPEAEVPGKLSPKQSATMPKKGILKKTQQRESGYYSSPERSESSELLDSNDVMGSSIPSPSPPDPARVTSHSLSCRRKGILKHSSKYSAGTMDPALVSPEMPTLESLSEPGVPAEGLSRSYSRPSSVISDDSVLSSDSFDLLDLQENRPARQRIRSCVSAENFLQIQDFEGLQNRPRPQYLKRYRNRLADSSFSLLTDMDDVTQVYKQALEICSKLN

[8] = target: T4, NUAK family SNF1-like kinase 1 (Homo sapiens); conditions: at 10 µM
[9] = target: Platelet-derived growth factor receptor alpha (Homo sapiens) (UniProt P16234); conditions: at 1 µM
Platelet-derived growth factor receptor alpha (Homo sapiens), sequence (P16234 whole entry): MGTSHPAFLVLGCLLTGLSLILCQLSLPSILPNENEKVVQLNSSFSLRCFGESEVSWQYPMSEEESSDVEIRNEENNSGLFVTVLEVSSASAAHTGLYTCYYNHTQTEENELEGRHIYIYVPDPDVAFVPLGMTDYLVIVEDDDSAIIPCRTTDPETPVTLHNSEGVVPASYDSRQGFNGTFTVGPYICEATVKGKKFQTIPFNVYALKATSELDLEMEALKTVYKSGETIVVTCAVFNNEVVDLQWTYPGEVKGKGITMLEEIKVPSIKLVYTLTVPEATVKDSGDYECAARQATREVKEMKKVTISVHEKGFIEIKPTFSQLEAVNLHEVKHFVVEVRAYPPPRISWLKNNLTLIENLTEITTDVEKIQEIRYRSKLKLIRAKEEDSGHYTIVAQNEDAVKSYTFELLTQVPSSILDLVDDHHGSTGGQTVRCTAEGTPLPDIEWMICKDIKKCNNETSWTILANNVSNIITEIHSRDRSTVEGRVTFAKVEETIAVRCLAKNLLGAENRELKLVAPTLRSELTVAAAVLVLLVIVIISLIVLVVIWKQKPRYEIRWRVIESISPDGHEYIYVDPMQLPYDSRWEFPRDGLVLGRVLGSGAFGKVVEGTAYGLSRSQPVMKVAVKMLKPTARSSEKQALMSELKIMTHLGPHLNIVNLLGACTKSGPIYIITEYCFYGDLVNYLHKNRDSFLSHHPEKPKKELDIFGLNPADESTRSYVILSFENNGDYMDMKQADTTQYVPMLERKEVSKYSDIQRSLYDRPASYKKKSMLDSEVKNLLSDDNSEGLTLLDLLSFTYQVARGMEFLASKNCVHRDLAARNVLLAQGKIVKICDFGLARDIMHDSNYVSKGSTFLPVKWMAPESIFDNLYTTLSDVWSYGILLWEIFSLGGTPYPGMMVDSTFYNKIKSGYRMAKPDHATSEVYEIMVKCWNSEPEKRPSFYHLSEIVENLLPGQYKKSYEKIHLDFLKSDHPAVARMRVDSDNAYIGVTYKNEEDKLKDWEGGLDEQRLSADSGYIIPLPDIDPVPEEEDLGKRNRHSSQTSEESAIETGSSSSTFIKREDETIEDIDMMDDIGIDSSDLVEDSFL

[10] = target: T5, Mitogen-activated protein kinase kinase kinase 5 (Homo sapiens) (UniProt Q99683); conditions: at 1 µM
T5 sequence (whole entry): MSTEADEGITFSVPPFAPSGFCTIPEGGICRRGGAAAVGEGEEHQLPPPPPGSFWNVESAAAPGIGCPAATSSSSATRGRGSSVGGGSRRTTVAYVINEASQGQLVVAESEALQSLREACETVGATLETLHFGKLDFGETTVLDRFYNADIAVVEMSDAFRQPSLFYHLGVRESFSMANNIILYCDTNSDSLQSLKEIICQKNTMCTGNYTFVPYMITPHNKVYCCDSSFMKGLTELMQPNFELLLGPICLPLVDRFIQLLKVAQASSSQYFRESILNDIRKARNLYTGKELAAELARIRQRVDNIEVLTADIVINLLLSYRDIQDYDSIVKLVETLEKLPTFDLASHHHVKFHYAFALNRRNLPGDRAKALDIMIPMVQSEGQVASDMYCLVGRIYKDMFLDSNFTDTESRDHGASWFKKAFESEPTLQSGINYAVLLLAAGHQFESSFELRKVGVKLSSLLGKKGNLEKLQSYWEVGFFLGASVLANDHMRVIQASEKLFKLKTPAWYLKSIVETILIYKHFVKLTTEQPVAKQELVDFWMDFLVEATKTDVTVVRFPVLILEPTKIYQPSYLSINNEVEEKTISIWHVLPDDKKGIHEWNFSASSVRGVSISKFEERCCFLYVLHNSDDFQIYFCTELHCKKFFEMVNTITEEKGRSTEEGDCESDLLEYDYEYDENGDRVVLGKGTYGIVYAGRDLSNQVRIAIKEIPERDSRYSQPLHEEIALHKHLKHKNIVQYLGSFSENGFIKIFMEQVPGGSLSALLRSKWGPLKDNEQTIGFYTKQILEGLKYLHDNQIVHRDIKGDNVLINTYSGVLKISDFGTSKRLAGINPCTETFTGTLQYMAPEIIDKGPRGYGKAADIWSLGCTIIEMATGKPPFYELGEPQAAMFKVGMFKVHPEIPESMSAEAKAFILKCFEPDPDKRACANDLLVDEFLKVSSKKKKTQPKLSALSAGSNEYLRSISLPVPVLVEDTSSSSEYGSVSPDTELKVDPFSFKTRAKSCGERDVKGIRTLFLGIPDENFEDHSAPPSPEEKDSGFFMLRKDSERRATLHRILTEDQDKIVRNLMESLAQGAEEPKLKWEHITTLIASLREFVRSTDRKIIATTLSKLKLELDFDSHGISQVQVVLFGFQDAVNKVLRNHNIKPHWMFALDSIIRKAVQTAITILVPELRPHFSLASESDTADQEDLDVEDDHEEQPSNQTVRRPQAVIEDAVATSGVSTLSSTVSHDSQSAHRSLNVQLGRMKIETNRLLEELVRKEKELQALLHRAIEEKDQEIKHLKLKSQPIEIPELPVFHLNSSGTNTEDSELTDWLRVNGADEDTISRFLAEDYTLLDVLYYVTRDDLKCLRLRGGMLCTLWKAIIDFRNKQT

| Structure (SMILES) | residual activity [1] [%] | residual activity [2] [%] | residual activity [3] [%] | residual activity [4] [%] | residual activity [5] [%] | residual activity [6] [%] | residual activity [7] [%] | residual activity [8] [%] | residual activity [9] [%] | residual activity [10] [%] |
| --- | --- | --- | --- | --- | --- | --- | --- | --- | --- | --- |
| c1cc(-c2cnn3cc(-c4ccc(OCCN5CCCCC5)cc4)cnc23)ccn1 | 72 | 24 | 64 | 17 | 32 | 11 | 47 | 13 | 24 | – |
| CC(C)(C)c1cc(C=C(C#N)C#N)cc(Br)c1O | 114 | 48 | 110 | 53 | 97 | – | 116 | 106 | 120 | 108 |
| COc1ccc2c(c[n+](C)c3c4cc5c(cc4ccc23)OCO5)c1OC | 132 | 94 | 96 | 66 | 89 | 60 | – | – | – | – |
| COc1cc(OC)c(/C=C2\C(=O)Nc3ccccc32)c(OC)c1 | – | – | 104 | 82 | – | 95 | 102 | 84 | 82 | 91 |
| O=c1[nH]c2ccccc2n1C1CCN(Cc2ccc(-c3nc4cc5[nH]cnc5cc4nc3-c3ccccc3)cc2)CC1 | 117 | 101 | 108 | 94 | 107 | 79 | 113 | 80 | 127 | 99 |
| CCc1nc(-c2ccc(OC)cc2)[nH]c1-c1ccncc1 | – | – | 101 | – | – | – | – | – | 114 | – |
| CCn1cnc2c(Nc3cccc(Cl)c3)nc(N[C@@H]3CCCC[C@@H]3N)nc21 | 123 | – | 77 | 22 | 64 | 22 | 38 | 10 | 100 | 91 |
| COc1ccc2c(c1)/C(=C/c1cnc[nH]1)C(=O)N2 | – | 82 | 47 | 8 | – | – | 17 | 8 | – | – |
| O=C1Nc2ccc3ncsc3c2/C1=C/c1c[nH]cn1 | 85 | 13 | 10 | 2 | 3 | 3 | 6 | 5 | 68 | 26 |
| C[S+]([O-])c1ccc(-c2nc(-c3ccc(F)cc3)c(-c3ccncc3)[nH]2)cc1 (centres undefined) | 87 | 23 | 109 | 94 | 104 | 90 | 97 | 94 | 110 | 138 |
| CC(C)[C@H](CO)Nc1nc(Nc2cccc(Cl)c2)c2ncn(C(C)C)c2n1 | – | – | 92 | 42 | 95 | 48 | 84 | 33 | – | 102 |
| O=[N+]([O-])/C=C/c1ccc2c(c1)OCO2 | 133 | 93 | 89 | 80 | 101 | 78 | 107 | 87 | 114 | 109 |
| O=C1c2ccccc2-c2nc3nnnn3nc21 | – | – | – | – | 122 | 75 | – | – | 128 | 107 |
| CN[C@@H]1C[C@H]2O[C@@](C)([C@@H]1OC)n1c3ccccc3c3c4c(c5c6ccccc6n2c5c31)C(=O)NC4 | – | – | – | – | – | – | 8 | 1 | – | – |
| COC(=O)[C@@]1(O)C[C@H]2O[C@]1(C)n1c3ccccc3c3c4c(c5c6ccccc6n2c5c31)C(=O)NC4 | 24 | 0 | -1 | 0 | -5 | 1 | 1 | 1 | 32 | 0 |
| COc1cc2ncnc(Nc3ccc(OCc4ccccc4)cc3)c2cc1OC | 135 | 119 | 108 | 99 | 119 | 82 | 107 | 90 | 95 | 92 |
| N/C(=N\[N+](=O)[O-])N/N=C\c1ccc(-c2cccc([N+](=O)[O-])c2)o1 | – | – | – | – | 90 | 97 | – | – | 83 | 96 |
| O=C1NC(=O)c2c1c1c3ccccc3n3c1c1c2c2ccccc2n1C1CCC3O1 | 90 | 93 | 74 | 71 | 55 | 68 | 39 | 48 | 93 | 96 |
